# High-throughput results: PubChem, National Center for Advancing Translational Sciences (NCATS)
# IL1B secr inh = blocks inflammasome-driven IL-1 beta release. THP-1 LPS/ATP IL-1B secretion, AlphaLISA, 16 h; hits give low values. 4.7% of 360,000 active. activity change, % at 57.5 µM; in the data active means activity change below about -50%; inconclusive means mostly about -30% to -49%
#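 THP-1 cells pretreated 1 hr with compounds (up to 57.5 uM final), then stimulated with LPS (250 ng/mL final) plus ATP (1.25 mM final); secreted IL-1B measured by AlphaLISA after 16 hr, decreased signal indicating inhibition.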
# TDP1 inh = blocks human tyrosyl-DNA phosphodiesterase 1. Potency, µM (series often up to 130 µM), without a hit: top-dose activity change, negative = inhibition, actives largely listed as inhibitors. recombinant TDP1, AlphaScreen DNA substrate cleavage. 0.28% of 350,000 active. Q9NUW8; further: potency means the concentration at half of the fitted maximal effect; nearly all actives have a fitted effect of over 40% in size
#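 Enzyme-compound mixtures sat 15 min at room temperature, followed by a 5 min reaction with 15 nM final substrate and 10 min with AlphaScreen beads. Recombinant human Tdp1 was used at 1 nM final.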
# TDP1 cell noCPT = qHTS for Inhibitors of human tyrosyl-DNA phosphodiesterase 1 (TDP1): qHTS in cells in absence of CPT | Potency, µM (series often up to 46.2 µM), for inactives: at the top dose activity change, negative = growth inhibition, usual class: inhibitors | DT40 Tdp1-/- hTDP1 cells, no CPT, ATP luminescence, 48 h | 15% of 420,000 active; further: potency means the concentration at half of the fitted maximal effect; nearly all actives have a fitted effect of over 55% in size
#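 Growth kinetics read by CellTiter-Glo luminescence after ≥48 hr at 37 °C. Cells: DT40 Tdp1-/- stably carrying human TDP1, 400 per well, compound exposure in the absence of CPT (DMSO vehicle).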
# CtBP-E1A blk = CtBP/E1A binding inhibition. AlphaScreen GST-E1A/His-CtBP binding, 1536-well; hits give low values. 0.49% of 340,000 active. activity change, % (no concentration beside the values); in the data active means activity change below about -65%; inconclusive means mostly about -30% to -63%
#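 AlphaScreen with 125 nM GST-E1A and 125 nM His-CtBP (5X stocks) in Tris pH 8.0, 300 mM NaCl, BSA, Tween 20, TCEP. Compounds preincubated 2 h at 37 deg C, then glutathione donor/nickel acceptor beads added for 1 h at 37 deg C in dark.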
# TDP1 cell CPT = DT40-hTDP1 cell growth loss with CPT; chicken DT40 Tdp1-/-;hTDP1 cells + 20 nM CPT, ATP luminescence, 48 h; AID 686979; Potency, µM (titrated, usually from 46.2 µM), for inactives: top-dose activity change, negative = growth inhibition, usual class: inhibitors; 12% of 420,000 active; further: potency means the concentration at half of the fitted maximal effect; nearly all actives have a fitted effect of over 55% in size
#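 Chicken DT40 Tdp1-/- cells stably complemented with human TDP1 were seeded at 400 cells/well in medium containing 20 nM camptothecin, exposed to pin-transferred compounds, and grown at 37 °C for at least 48 hr. Viability was read as ATP luminescence.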
# Six1-Eya2 blk = Six1/Eya2 interaction inhibition; Q15475+O00167; AlphaScreen GST-Six1/His-Eya2 binding, biochemical; hits give low values; activity change, % (test concentration not listed); 0.56% of 360,000 active; in the data active means activity change below about -65%; inconclusive means mostly about -30% to -63%
#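 Six1/Eya2 binding was read as AlphaScreen signal after compounds were pinned into GST-Six1 plus His-tagged Eya2 (5X stock 250/500 nM) in pH 8.0 Tris/NaCl/TCEP buffer, beads added, then incubated 1 h, 37 C, dark.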
# Numbers without * were called inactive; ? = inconclusive; · = no result given. Sampled rows, rich in hits. Any-hit rate of the full collection: about 18%. Unless noted, the call rests on the fitted dose curve; in most records, active means well fitted curve in the direction sought with a large enough effect; inconclusive means small, poorly fitted or top-dose-only effect, or another doubt; inactive means no such curve, though single readings can be large; an effect the other way counts as inactive or inconclusive. On the % scale 0 is the no-effect control and ±100 the full control effect.
SMILES,IL1B secr inh,TDP1 inh,TDP1 cell noCPT,CtBP-E1A blk,TDP1 cell CPT,Six1-Eya2 blk
Cc1nc2cc(NC(=O)Nc3ccc(Br)cc3)ccc2o1,0,-1%,23µM*,-1,?,6
CCc1nc2ccccc2n1CCCCOc1ccc(C)cc1,·,8%,8.2µM*,·,?,·
CC(=O)C1CCC2C3CC(C)=C4CC(O)CCC4(C)C3CCC12C (stereo not given),-99*,·,21µM*,0,3%,-13
COc1cccc(/C=N/NC(=O)c2cnccn2)c1OC,16,7%,0%,3,20%,-1
C(=C\c1ccccc1)/CN1CCN(C(CCc2ccccc2)c2nnnn2-c2ccc3c(c2)OCCO3)CC1 (stereo not given),-30,·,21µM*,-28,10µM*,-28
CC1(C)Cc2c(sc(NC(=O)C(=O)N3CCCC3)c2C(N)=O)CO1,7,0%,-2%,1,0%,2
C=CCNC(=O)/C(C#N)=C/c1ccccc1OCc1ccc(C(=O)OC)cc1,-3,1%,7.3µM*,·,2.9µM*,1
Cc1cc(Cl)ccc1NC(=O)CCS(=O)(=O)c1ccc2c(c1)CC(C)N2C(=O)C1CC1 (stereo not given),·,3%,?,·,12µM*,·
COc1ccc(-c2csc3ncnc(N4CCN(S(=O)(=O)c5ccc(C)c(C)c5)CC4)c23)cc1,84,1%,18µM*,-4,?,3
COc1cccc2sc(N(CCCN(C)C)C(=O)c3ccc(S(=O)(=O)N4CCc5ccccc5C4)cc3)nc12,-97*,9%,10µM*,-17,15µM*,-26
COc1cc(C(=O)N2CCN(c3ncnc4sc(C)c(C)c34)CC2)cc(OC)c1OC,-19,2%,?,0,?,2
COc1ccccc1C=C1CCc2ccccc2C1=O,-7,·,?,1,?,-3
CCC1=C2CC[C@H]3C(=O)N(C)C(=O)[C@H]3[C@H]2[C@@]2(C)C(=NCC(=O)OC)OC(=O)N2C1=O,·,3%,·,·,·,·
CCOc1ccc2nc(N(CCCN(C)C)C(=O)c3ccc(S(=O)(=O)N4CCc5ccccc5C4)cc3)sc2c1,-14,4%,?,0,?,11
Cc1cccc2c1N(CCOc1ccc(C(C)(C)C)cc1)C(=O)C2=O,-7,-2%,4.1µM*,-2,2.9µM*,-3
CN1/C(=C/C=N/n2cnnc2)C(C)(C)c2ccccc21,25,-5%,23µM*,6,18µM*,3
NC(=O)c1ccc(-c2ccccc2F)cc1,-3,2%,-4%,·,9%,1
COc1ccc2cc(-c3ccon3)ccc2c1,-6,·,2%,16,-18%,7
COCCCN1C(=O)c2ccc(C(=O)Nc3ccccc3OC)cc2C1=O,15,4%,-3%,2,0%,-2
CC(/C=N/NC(=O)c1cccnc1)=C\c1ccco1,-2,7%,?,-16,-24%,-13
O=C(NC1CC1)c1cc(F)c(F)cc1Cl,-6,0%,-7%,6,-10%,4
CN(C(=O)c1cccc(NC(=O)Cc2ccc(NC(=O)C3CCCN(C(=O)C4CCCC4)C3)cc2)c1)C1CCCCC1 (stereo not given),31,·,16µM*,-4,?,-9
O=C(Cn1ccc2cc(S(=O)(=O)N3CCCCC3)ccc21)NCc1ccccc1Cl,·,8%,21µM*,·,18µM*,·
COc1ccccc1-c1cccc(-c2nc(C(=O)N3CCCCC3)cc3c2[C@H](CCO)N(S(=O)C(C)(C)C)C3)c1 (stereo not given in full),-9,·,18µM*,-1,21µM*,-3
O=C(CNC(=O)c1ccc2c(c1)OCCO2)N/N=C/c1ccc(O)cc1O,10,8%,18µM*,-90*,?,-77*
